The structures appear in SMILES notation. Results filed as inconclusive are left out. Activity calls are given as the source filed them. How the source made its calls: active means hit-call score of the fitted dose curve at least 0.9, where 1 is the maximum; inconclusive means response in the unintended direction; inactive means score below 0.9.

The test has as its system rat Adrenergic, Alpha 1B Receptor (Adra1B), gene 24173. Nature of the test: NVS_GPCR_rAdra1B: NovaScreen (NVS) G Protein-Coupled Receptor Assay for rat Adrenergic, Alpha 1B Receptor (Adra1B) (AID 2283297). On the procedure:
NVS_GPCR_rAdra1B is a biochemical, single-readout assay that uses extracted gene-proteins from Rat liver membranes in a tissue-based cell-free assay. Measurements were taken 1 hour after chemical dosing in a 48-well plate.NVS_GPCR_rAdra1B is one of one assay component(s) measured or calculated from the NVS_GPCR_rAdra1B assay. It is designed to make measurements of radioligand binding, a form of binding reporter, as detected with scintillation counting signals by Filter-based radiodetection technology.Data from the assay component NVS_GPCR_rAdra1B was analyzed into 1 assay endpoint. This assay endpoint, NVS_GPCR_rAdra1B, was analyzed in the positive analysis fitting direction relative to DMSO as the negative control and baseline of activity. Using a type of binding reporter, loss-of-signal activity can be used to understand changes in the binding as they relate to the gene Adra1b. Furthermore, this assay endpoint can be referred to as a primary readout, because the performed assay has only produced 1 assay endpoint. To generalize the intended target to other relatable targets, this assay endpoint is annotated to the gpcr intended target family, where the subfamily is rhodopsin-like receptor.
Binding assays used specific radioligands (tritiated, iodinated) with non-radioactive competitive displacement ligands in agonist or antagonist protocols (as indicated) and various reference compounds and inhibitors to titrate specific binding to receptors and transporters. Most enzyme assays (CYPs, kinases, phosphatases, proteases, HDACs) used recombinant protein and specific substrates (fluorescence mostly, some colorimetric and radioactive) and inhibitors, followed by a biochemical separation of substrate and product. All assays for the biochemical HTS were initially run in duplicate at a single concentration (10 uM for CYP450 assays and 25 uM for all others). […] Each assay was run with positive and negative controls, and concurrent controls on every plate. The follow-up (secondary) screen tested active chemical-pairs in concentration series, as well as a few additional assays not tested in the primary screen, some selected negative inactives, and several cases re-run in the concentration series for confirmatory purposes.
Consider `O=c1[nH]c2ccc(S(=O)CCN3CCC(Cc4ccc(F)cc4)CC3)cc2o1` (stereo unspecified), for which the AC50 (usually the concentration giving half of the maximal activity seen) is 3.46 µM (active). Same read-out and setting: with `Nc1ccc(Nc2ccccc2)cc1` the figure was 40.6 µM (active); with `Cc1[nH]cnc1C[C@H]1CCc2c(C)c3ccccc3n2C1=O`, 11.9 µM (active).

On to `Cn1cnc([N+](=O)[O-])c1Sc1ncnc2nc[nH]c12`, for which the compound was called inactive.

Take `CC[C@H]1CC[C@H](NCc2cc3c(cc2OC)[C@H]2C[C@H]2C(=O)N3C)[C@H](c2ccccc2)N1`: the AC50 was 17.2 µM (active). The same measure, in the same setting: with `COCCOc1cc2cc(C(=O)NC3CCN(C(C)C)CC3)n(CC(=O)Nc3ccc(Cl)cn3)c2cn1` the figure was 15.3 µM (active).

`CNS(=O)(=O)c1cc(C(=O)N2CCC(CCN3C4CCC3CC(n3c(C)nc5ccccc53)C4)(c3cccc(F)c3)CC2)c(Cl)cc1F` (stereo unspecified): the AC50 was 2.1 µM (active).

As for `CCc1cc(SCc2sc(-c3ccc(C(F)(F)F)cc3)nc2CN2CCN(c3ccc(OC)cc3)CC2)ccc1OCC(=O)O`, the compound was classed as inactive.

With `COc1cccc(-c2ccc(/C=C\CN3CCCCCC3)cc2Cl)c1`, the AC50 is 18.7 µM (active). On the same count and under the same terms, in the case of `CCCN(C1CCN(C(=O)C2CCNCC2)CC1)[C@@H]1CCc2ccc(OC)cc2C1` it was 12.8 µM (active).

On to `CCCCCCCCCCCCCCCO`, for which the compound was classed as inactive.

For the origin of these results see PubChem BioAssay (EPA / NIEHS).
